Common to all, as to assay: qHTS profiling for inhibitors of Plasmodium falciparum proliferation (AID 504749); further: nearly all actives have a fitted effect of over 60% in size
What all share (details): P. falciparum in erythrocytes, SYBR Green DNA, 72 h; series mostly up to 28.7 µM
On the technique in general: In qHTS, concentration-response curves come from the screen itself.

One assay concerns CP297. In a few lines:
(§1)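 Each compound contacts P. falciparum-infected red blood cells for 72 h at 37 C; lysis buffer (Tris, EDTA, saponin, Triton X, SYBR Green I) is added and fluorescence measured next morning; values normalized to controls.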

A further assay has as its system CP305. In short, it runs like this:
as §1

The subject of another assay is CP315. In a few lines: as §1
The test system of another assay is CP325. In short, it runs like this:
as §1

The subject of another assay is CP329. In a few lines:
as §1

The next assay concerns CP335. In a few lines:
as §1

In a further assay the test system is DFO2036. In short, it runs like this:
as §1

Another assay relates to DIV14. In short, it runs like this:
as §1

The subject of a further assay is DIV17. In short, it runs like this: as §1
The next assay has as its system DIV30. In short, it runs like this:
as §1

The next assay relates to ECU. In short, it runs like this: as §1
Another assay deals with FAB9. In short, it runs like this:
as §1

Another assay concerns GB4. In short, it runs like this:
as §1

For the next assay, the system named is HB3. In short, it runs like this:
as §1

For the next assay, the system named is ICS. In short, it runs like this: as §1
A further assay deals with JCK. In short, it runs like this:
as §1

The next assay deals with N140. In short, it runs like this:
as §1

The next assay has as its system P93_24. In short, it runs like this:
as §1

A further assay relates to P94_40. In a few lines: as §1
The subject of another assay is Dd2. In short, it runs like this: as §1

Molecules are shown by their SMILES. Inconclusive results are not listed. Active and inactive are the calls of the source. The call rests on the fitted dose curve; in most records, active means well fitted inhibition curve with a large enough effect; inconclusive means small, poorly fitted or top-dose-only effect; inactive means flat fitted curve, though single readings scatter.
Potency means the concentration at half of the fitted maximal effect.

Take `C[C@]12CC[C@@H]3c4ccc(OC(=O)c5ccccc5)cc4CC[C@H]3[C@@H]1CC[C@@H]2O`: the Potency result in the assay on CP297, with CP305, with CP315, in the assay with CP325, in the assay on CP329 and in the assay on DFO2036 was “inactive” throughout. In addition, the Potency result with DIV14, with DIV17, in the assay on DIV30, in the assay on ECU, with FAB9 and in the assay with GB4 was “inactive” throughout. For the same compound, the Potency result with HB3, with JCK, in the assay with N140, with P93_24 and with P94_40 was “inactive” throughout. The Potency is 12 µM (active) in the assay on CP335 and 11.2 µM (active) with ICS.
As to `C(=C\c1ccncc1)/c1ccccc1`, the Potency result in the assay on CP297, with CP305, with CP315, in the assay on CP325, in the assay on CP329 and in the assay with CP335 was “inactive” each time. The Potency result in the assay with DFO2036, with DIV14, in the assay with DIV17, with DIV30, in the assay with Dd2 and in the assay on FAB9 was “inactive” in each case. Further, the Potency result in the assay on GB4, with JCK, with N140 and in the assay with P94_40 was “inactive” each time.
As for `CC(=O)Nc1c(I)c(C(=O)O)c(I)c(N(C)C(C)=O)c1I`, the Potency result in the assay with CP297, with CP305, in the assay on CP315, in the assay with CP325, in the assay with CP329 and with CP335 was “inactive” each time. Besides, the Potency entry in the assay on DFO2036, with DIV14, with DIV17, in the assay on DIV30, with Dd2 and in the assay on FAB9 was “inactive” throughout. Also, the Potency result in the assay with GB4, in the assay on HB3, with ICS, with JCK, with N140 and in the assay with P93_24 was “inactive” in each case. In addition, the Potency result with P94_40 is “inactive”.
For `CC(C)CCCCCCc1ccc(O)cc1`, the Potency entry in the assay on CP297, with CP305, in the assay with CP315, in the assay on CP325, in the assay with CP329 and in the assay on CP335 was “inactive” in each case. Further, the Potency entry with DFO2036, in the assay with DIV14, in the assay with DIV17, with DIV30, in the assay on Dd2 and in the assay on FAB9 was “inactive” throughout. Further, the Potency result in the assay with GB4, in the assay on HB3, with JCK and in the assay with N140 was “inactive” each time. Besides, the Potency with ICS and in the assay on P94_40 was 12.6 µM (active) each time.
Turning to `[O]=[Bi][O]C(=O)[O][Bi]=[O]`, the Potency entry in the assay on CP297, in the assay on CP305, with CP315, in the assay on CP325, with CP329 and with CP335 was “inactive” throughout. The Potency entry in the assay on DFO2036, with DIV14, in the assay on DIV17, in the assay on DIV30, in the assay with Dd2 and with ECU was “inactive” each time. Also, the Potency result in the assay on FAB9, in the assay with GB4, in the assay on HB3, in the assay on JCK, in the assay with N140 and in the assay on P93_24 was “inactive” in each case. Besides, the Potency entry in the assay on P94_40 was “inactive”.
With `CCCCCCCCCCCCCCCCCCCCCC(=O)Nc1ccn([C@@H]2O[C@H](CO)[C@@H](O)[C@@H]2O)c(=O)n1`, the Potency entry in the assay on CP297, with CP305, with CP315, with CP325, in the assay on CP329 and with CP335 was “inactive” in each case. The Potency result in the assay on DFO2036, with DIV14, with DIV17, in the assay with DIV30, with Dd2 and in the assay with ECU was “inactive” throughout. Also, the Potency entry in the assay on FAB9, in the assay with HB3, in the assay with JCK, in the assay on N140, in the assay with P93_24 and with P94_40 was “inactive” in each case.
In the case of `O=C(O)CCC/C=C\C[C@@H]1[C@@H](/C=C/[C@@H](O)COc2cccc(C(F)(F)F)c2)[C@H](O)C[C@@H]1O`, the Potency entry in the assay with CP297, with CP305, with CP315, in the assay with CP325, in the assay on CP329 and in the assay with CP335 was “inactive” in each case. The Potency entry in the assay with DFO2036, in the assay on DIV14, with DIV17, with DIV30, with Dd2 and in the assay with ECU was “inactive” in each case. Moreover, the Potency entry in the assay with FAB9, with GB4, in the assay with HB3, in the assay on JCK and in the assay on P93_24 was “inactive” in each case.
Consider `CCN(CC)CCOc1ccccc1OC`, for which the Potency entry in the assay with CP297, in the assay with CP305, in the assay with CP315, with CP325, in the assay with CP329 and with CP335 was “inactive” in each case. Further, the Potency result with DFO2036, in the assay on DIV14, with DIV17, in the assay on DIV30, in the assay on Dd2 and in the assay on ECU was “inactive” throughout. The Potency entry in the assay on FAB9, in the assay on HB3, in the assay on ICS, in the assay with JCK, with N140 and with P93_24 was “inactive” each time. Also, the Potency entry with P94_40 is “inactive”.
With `O=P(O)(O)OC[C@H](O)CO`, the Potency entry in the assay with CP297, in the assay on CP305, with CP315, in the assay on CP325, in the assay on CP329 and with CP335 was “inactive” each time. For the same compound, the Potency result in the assay with DFO2036, in the assay on DIV14, with DIV17, in the assay on DIV30, in the assay with Dd2 and in the assay on ECU was “inactive” throughout. Further, the Potency entry in the assay with FAB9, in the assay on GB4, in the assay on HB3, with ICS, in the assay on JCK and with N140 was “inactive” each time. The Potency entry in the assay with P93_24 and in the assay with P94_40 was “inactive” throughout.
Turning to `C[C@H](CCCC(C)(C)O)[C@H]1CC[C@H]2[C@@H]3CC=C4C[C@@H](O)CC[C@]4(C)[C@H]3CC[C@]12C`, the Potency result in the assay with CP297, with CP305, in the assay on CP315, in the assay with CP325, in the assay on CP329 and in the assay with CP335 was “inactive” throughout. The Potency result in the assay with DFO2036, in the assay with DIV14, in the assay on DIV17, in the assay on DIV30, with ECU and with FAB9 was “inactive” in each case. The Potency result in the assay on GB4, in the assay with JCK, with N140 and in the assay on P93_24 was “inactive” throughout. In addition, the results for the Potency in the assay on Dd2 and with ICS were 15.8 µM (active) and 12.6 µM (active), respectively.
Regarding `C[Se]CC[C@H](N)C(=O)O`, the Potency result in the assay with CP297, in the assay on CP305, in the assay on CP315, with CP325, with CP329 and with CP335 was “inactive” in each case. Also, the Potency entry with DFO2036, with DIV14, with DIV17, in the assay with DIV30, in the assay on Dd2 and in the assay on ECU was “inactive” each time. The Potency result in the assay with FAB9, in the assay with GB4, with HB3, in the assay on ICS, with JCK and with N140 was “inactive” each time. Besides, the Potency entry with P93_24 and in the assay with P94_40 was “inactive” throughout.
As for `C[C@H](O)CN(C)C`, the Potency entry with CP297, with CP305, with CP315, with CP325, in the assay with CP329 and in the assay on CP335 was “inactive” throughout. The Potency entry in the assay on DFO2036, in the assay with DIV14, in the assay with DIV17, in the assay with DIV30, in the assay on Dd2 and in the assay on ECU was “inactive” in each case. Further, the Potency entry in the assay with FAB9, with GB4, in the assay with HB3, in the assay with ICS, with JCK and in the assay with N140 was “inactive” throughout. In addition, the Potency result in the assay with P93_24 and with P94_40 was “inactive” each time.
As for `Cc1cc(C)c(NC(=O)C[C@H](CC(=O)O)c2cccc3ccccc23)c(C(=O)N2CCC3(CCCC3)CC2)c1`, the Potency result in the assay on CP297, with CP305, with CP315, in the assay with CP325, in the assay on CP329 and with CP335 was “inactive” in each case. The Potency entry in the assay with DFO2036, in the assay on DIV14, in the assay on DIV17, in the assay on DIV30, in the assay on ECU and in the assay with FAB9 was “inactive” in each case. The Potency result in the assay with GB4, in the assay with HB3, with JCK, with N140, in the assay on P93_24 and in the assay with P94_40 was “inactive” each time.
`S=C1SCN(Cc2ccccc2)CN1Cc1ccccc1`: the Potency entry with CP297, in the assay on CP305, in the assay with CP315, in the assay on CP325, with CP329 and in the assay on CP335 was “inactive” in each case. Further, the Potency result with DFO2036, with DIV14, in the assay with DIV17, with DIV30, with Dd2 and in the assay with ECU was “inactive” throughout. Besides, the Potency result with FAB9, in the assay on GB4, in the assay on HB3, in the assay with ICS, in the assay with JCK and in the assay with N140 was “inactive” throughout. Further, in the assay with P94_40, the Potency result is “inactive”.

Source of the values: PubChem BioAssay (NCATS).
